These results are taken from PubChem BioAssay.

Assay [1] concerns Plasmodium falciparum Sir2 (PF13_0152, Sir2A). The assay can be described thus: pfSir2 binders on small-molecule microarrays, primary screen, biochemical, small-molecule microarray, 635 nm fluorescence (AID 1098).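 Further: score merges spot fluorescence intensity with its signal-to-noise ratio.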 The note with it: small-molecule microarray binding, fluorescence 635 nm; higher = more signal.
Assay [2] is described as follows: small-molecule microarray binders of probe aDKK1, primary screen, biochemical, biotinylated probe, 635/667 nm fluorescence (AID 1099).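 Further: score merges 667nm spot fluorescence with signal to noise across triplicate slides; reference of the scale not given here.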 Particulars: higher = more signal.
The nature of assay [3]: small-molecule microarray binders of probe aCHRDL2, primary screen, biochemical, biotinylated probe, 635/667 nm fluorescence (AID 1100). Particulars: higher = more signal.
Assay [4] is described as follows: splicing luciferase reporter signal modulators, primary screen, spliceosome inhibition project, cell-based, HEK293, splice +/- reporter (AID 1101).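 Further: HEK293 cells carrying a splicing-competent luciferase reporter gene; test concentration not given here.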 Particulars: luminescence, 24 h, higher = more signal, called active from +8 up or from −8 down. (A reporter such as luciferase makes a cellular process visible.)
For assay [5], the target named is Fibroblast growth factor 10 (Homo sapiens) (UniProt O15520). The assay can be described thus: FGF10 binders on small-molecule microarrays, primary screen, biochemical, small-molecule microarray, 635 nm fluorescence (AID 1102). The note with it: FGF10 binding, fluorescence 635 nm, higher = more signal.
The subject of assay [6] is glycogen synthase kinase-3 (GSK3A per assay name; protocol says GSK3B). The assay can be described thus: GSK3 binders on small-molecule microarrays, primary screen, biochemical, small-molecule microarray, 635 nm fluorescence, GSK3A (AID 1103). Further: the record names both GSK3A and GSK3B. Particulars: small-molecule microarray binding, fluorescence 635 nm; higher = more signal.
In assay [7] the target is Epidermal growth factor receptor (Homo sapiens) (UniProt P00533). Put plainly: EGFR binders on small-molecule microarrays, primary screen, biochemical, small-molecule microarray, 635 nm fluorescence (AID 1104).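 Further: score merges 667 nm emission intensity with spot signal to noise over triplicate slides.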 The note with it: EGFR binding, higher = more signal.
Assay [8] addresses Follistatin-related protein 3 (Homo sapiens) (UniProt O95633). The assay can be described thus: FSTL3 binders on small-molecule microarrays, primary screen, biochemical, small-molecule microarray, 635 nm fluorescence (AID 1105).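 Further: score merges emission near 667 nm and signal to noise per printed spot across three slides.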 Particulars: FSTL3 binding, higher = more signal.
Assay [9] addresses Dickkopf-related protein 1 (Homo sapiens) (UniProt O94907). The assay can be described thus: DKK1 binders on small-molecule microarrays, primary screen, biochemical, small-molecule microarray, 635 nm fluorescence scan (AID 1106).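 Further: score merges emission near 667 nm with signal to noise over three replicate slides.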 The note with it: DKK1 binding, higher = more signal.
Assay [10] concerns Inhibin beta A chain (activin A). Put plainly: INHBA (activin A) binders on microarrays, primary screen, biochemical, small-molecule microarray, 635 nm fluorescence scan (AID 1107).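 Further: mouse activin A protein probed at 4.33 µg/mL on printed slides; score merges bound-protein fluorescence near 667 nm with spot signal-to-noise.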 Particulars: small-molecule microarray binding, higher = more signal.

Calls of active or inactive are those of the source.

Dickkopf-related protein 1 (Homo sapiens), sequence (O94907 whole entry, looked up): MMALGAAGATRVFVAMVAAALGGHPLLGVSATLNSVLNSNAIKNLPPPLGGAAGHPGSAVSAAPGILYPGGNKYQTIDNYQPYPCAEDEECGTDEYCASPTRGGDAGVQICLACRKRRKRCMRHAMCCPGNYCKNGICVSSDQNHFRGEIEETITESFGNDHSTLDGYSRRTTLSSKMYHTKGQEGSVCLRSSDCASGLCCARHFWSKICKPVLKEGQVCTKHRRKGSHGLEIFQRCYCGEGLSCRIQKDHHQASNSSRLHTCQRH
Follistatin-related protein 3 (Homo sapiens), sequence (O95633 whole entry, looked up): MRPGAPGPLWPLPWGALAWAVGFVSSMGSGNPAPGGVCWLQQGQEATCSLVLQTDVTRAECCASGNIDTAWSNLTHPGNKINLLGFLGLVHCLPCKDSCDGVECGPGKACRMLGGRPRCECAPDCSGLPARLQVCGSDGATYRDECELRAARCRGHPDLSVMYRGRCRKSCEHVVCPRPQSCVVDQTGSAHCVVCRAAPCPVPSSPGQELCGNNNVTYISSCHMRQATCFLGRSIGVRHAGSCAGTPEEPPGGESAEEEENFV
Fibroblast growth factor 10 (Homo sapiens), sequence (O15520 whole entry, looked up): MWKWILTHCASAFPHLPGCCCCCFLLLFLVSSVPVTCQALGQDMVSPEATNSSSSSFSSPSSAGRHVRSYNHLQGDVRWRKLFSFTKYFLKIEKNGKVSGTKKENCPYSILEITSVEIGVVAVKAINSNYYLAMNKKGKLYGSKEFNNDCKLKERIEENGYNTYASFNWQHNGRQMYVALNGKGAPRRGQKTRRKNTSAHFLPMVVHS
Epidermal growth factor receptor (Homo sapiens), sequence (P00533 whole entry, looked up): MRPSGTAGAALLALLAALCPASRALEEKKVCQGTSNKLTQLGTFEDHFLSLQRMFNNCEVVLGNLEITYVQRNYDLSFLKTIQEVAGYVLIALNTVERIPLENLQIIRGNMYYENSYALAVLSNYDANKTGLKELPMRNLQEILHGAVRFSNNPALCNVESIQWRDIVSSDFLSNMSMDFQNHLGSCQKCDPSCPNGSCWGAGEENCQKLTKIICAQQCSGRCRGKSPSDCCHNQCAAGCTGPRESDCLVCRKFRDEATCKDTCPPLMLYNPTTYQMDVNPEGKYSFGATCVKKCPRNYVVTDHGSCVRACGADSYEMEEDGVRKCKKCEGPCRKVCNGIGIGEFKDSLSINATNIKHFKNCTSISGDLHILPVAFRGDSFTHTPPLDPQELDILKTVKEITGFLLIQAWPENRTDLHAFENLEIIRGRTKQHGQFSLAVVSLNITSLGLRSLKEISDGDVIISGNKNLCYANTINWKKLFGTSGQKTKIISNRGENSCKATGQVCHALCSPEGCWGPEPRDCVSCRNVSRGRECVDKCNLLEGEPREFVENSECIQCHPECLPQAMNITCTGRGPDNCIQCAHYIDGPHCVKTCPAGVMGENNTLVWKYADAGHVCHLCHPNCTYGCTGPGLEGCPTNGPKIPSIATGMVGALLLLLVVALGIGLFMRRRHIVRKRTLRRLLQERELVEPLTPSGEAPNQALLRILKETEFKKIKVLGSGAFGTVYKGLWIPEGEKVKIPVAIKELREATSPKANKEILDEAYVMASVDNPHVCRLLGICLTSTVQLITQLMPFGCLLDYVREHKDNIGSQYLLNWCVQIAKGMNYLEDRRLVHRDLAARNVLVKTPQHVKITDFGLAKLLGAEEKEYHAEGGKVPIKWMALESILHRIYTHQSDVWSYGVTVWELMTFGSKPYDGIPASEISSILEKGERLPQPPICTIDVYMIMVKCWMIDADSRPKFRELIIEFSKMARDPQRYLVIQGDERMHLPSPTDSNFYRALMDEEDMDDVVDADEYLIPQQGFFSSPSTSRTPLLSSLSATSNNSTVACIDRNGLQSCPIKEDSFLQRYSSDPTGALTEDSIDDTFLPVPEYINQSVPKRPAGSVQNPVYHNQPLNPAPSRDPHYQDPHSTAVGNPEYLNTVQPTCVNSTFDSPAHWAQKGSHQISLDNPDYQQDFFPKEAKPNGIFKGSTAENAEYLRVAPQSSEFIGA

For `C=CCC(OC(C)=O)[C@@H]1[C@@H](N(Cc2cc3ccccc3o2)C(=O)Cc2ccc(OC)cc2)c2cc(OCCCO)ccc2N1C(=O)c1ccc2ccccc2c1` (stereo not given in full), the composite z-score in assay [1] is 1.02; in assay [2], -0.172; in assay [3], 0.395; in assay [5], -0.0205; in assay [6] it was -0.683; in [7], -0.536. The composite z-score in assay [8] is -0.0573; in [9], -0.306; in assay [10] it was 1.16. Also, the z-score in [4] is -0.564 (inactive).
For `COc1ccc(NN2C(C(O)c3ccc(N(C)C)cc3)C=CC3C(=O)N(C4CCCCC4)C(=O)C32)cc1` (stereo not given), the composite z-score in assay [1] amounted to 1.01; in assay [2] it was 1.15; in assay [3] it was 0.649; in assay [5], 0.635; in assay [6] it was 1.3; in assay [7], 0.322. Also, the figures for the composite z-score in [8], in assay [9] and in assay [10] were 0.659, -0.28 and 0.814, respectively. In assay [4], the z-score is -0.438 (inactive).
Consider `COc1ccc(C(=O)Nc2ccc(CN3C(=O)[C@]4(O[C@H](CC(=O)N5CCC[C@H]5CO)[C@@H]([Si](C)(C)c5ccc(OC)cc5)[C@@H]4C)c4ccccc43)cc2)cc1`, for which the composite z-score in assay [1] was 1.46; in [2], -0.314; in [3], 0.0167; in [5] it was 0.679; in assay [6], 0.573; in [7] it was 0.352. Moreover, the results for the composite z-score in assay [8], in [9] and in [10] were 0.683, 0.545 and 0.0938, respectively. Besides, in assay [4], the z-score was 1.76 (inactive).
As to `CC1CC/C=C\[C@H]2OC34C=CCN(c5ccc6ccccc6c5)C(=O)[C@H]3N(CCO)C(=O)[C@@H]4C2C(=O)O1` (stereo not given in full), the composite z-score in assay [1] was 1.76; in [2], -0.122; in assay [3] it was 0.915; in assay [5], -0.681; in assay [6] it was -0.844; in assay [7], -1.13. Also, the results for the composite z-score in assay [8], in assay [9] and in [10] were -0.391, -1.02 and 0.838, respectively. In addition, the z-score in assay [4] was -0.538 (inactive).
With `CC=CC(O)C1C=CC2C(=O)N(C)C(=O)C2N1N(c1ccccc1)c1ccccc1` (stereo not given), the composite z-score in assay [1] is 0.293; in assay [2], -0.0262; in assay [3] it was 0.211; in assay [5], 0.128; in assay [6], -0.343; in [7], 1.19. For the same compound, the composite z-score is -0.315 in [8], 0.653 in [9] and 1.12 in assay [10]. Further, the z-score in assay [4] was 1.06 (inactive).
Take `CC(c1ccccc1)C(O)C1C=CC2C(=O)N(c3ccccc3)C(=O)C2N1Nc1ccccc1` (stereo not given): the composite z-score in assay [1] was 1.18; in assay [2] it was 0.807; in [3] it was 0.818; in [5] it was 1.4; in assay [6], 0.297; in assay [7], 0.177. Besides, the results for the composite z-score in [8], in assay [9] and in assay [10] were 1.46, -0.0656 and 0.215, respectively. The z-score in assay [4] was -0.716 (inactive).
As for `COC(=O)C(CC#Cc1ccc2c(c1)[C@]1(C(=O)N2)[C@H](c2ccccc2OCCO)N2[C@H](c3ccccc3)[C@H](c3ccccc3)OC(=O)[C@H]2[C@@H]1C(N)=O)C(=O)OC`, the composite z-score in assay [1] stood at 1.54; in assay [2], 1.45; in assay [3], 0.862; in assay [5], 0.376; in assay [6], 1; in assay [7], 0.241. Moreover, the composite z-score in assay [8] was 0.412; in [9], -0.221; in [10] it was 0.693. In addition, the z-score in assay [4] is -3.57 (inactive).
For `COC(=O)C(CC#Cc1ccc2c(c1)[C@]1(C(=O)N2)[C@H](c2ccccc2OCCO)N2[C@H](c3ccccc3)[C@H](c3ccccc3)OC(=O)[C@H]2[C@@H]1C(=O)O)C(=O)OC`, the composite z-score was 1.49 in assay [1]; 0.666 in assay [2]; 0.0004 in assay [3]; 0.738 in assay [5]; 0.93 in assay [6]; 0.28 in assay [7]. For the same compound, the composite z-score in [8] is 0.356; in assay [9] it was 0.278; in assay [10] it was 1.04. The z-score in assay [4] was -0.597 (inactive).
Regarding `C=C(CCCC)C(=O)CC[C@@H](OC(C)=O)c1ccc(CO)o1`, the composite z-score is 1.24 in assay [1]; -0.269 in assay [2]; -0.457 in assay [3]; 1.12 in [5]; 0.179 in assay [6]; -0.353 in [7]. In addition, the values for the composite z-score in assay [8], in [9] and in assay [10] were 0.523, 0.0693 and 0.945, respectively. In addition, the z-score in assay [4] is 0.251 (inactive).
Turning to `O=C(NCCN1CCOCC1)[C@@H]1c2ccccc2C(=O)N(Cc2cc(C(F)(F)F)cc(C(F)(F)F)c2)[C@H]1c1ccc(CO)cc1`, the composite z-score in assay [1] is 1.51; in [2] it was 0.254; in assay [3], 0.851; in [5], -1.17; in assay [6], -0.332; in [7] it was -1.35. The composite z-score in assay [8] is -1.55; in [9], -1.23; in [10] it was -1.54. Further, the z-score in [4] is 0.91 (inactive).
For `O=C1OCC=C[C@H]2OC34C=CCN(Cn5nnc6ccccc65)C(=O)[C@H]3N(CCCCCO)C(=O)[C@@H]4[C@@H]12` (stereo not given in full), the composite z-score is 0.665 in assay [1]; 0.26 in assay [2]; 0.586 in assay [3]; -0.658 in assay [5]; -0.614 in [6]; -1.31 in assay [7]. Further, the composite z-score in assay [8] is -0.77; in [9], -1.29; in [10], -0.212. The z-score in assay [4] was -0.313 (inactive).
`[N-]=[N+]=Nc1ccccc1C[C@]1(C(=O)NCc2ccccc2)N=C(c2ccc(OCCCO)cc2)O[C@H]1c1ccccc1N=[N+]=[N-]`: the composite z-score in [1] was 1.04; in assay [2], 0.236; in assay [3], 0.778; in assay [5] it was 1.31; in assay [6] it was 0.34; in assay [7], 0.291. The composite z-score was 0.646 in assay [8], -0.245 in assay [9] and 1.11 in [10]. Further, the z-score in [4] was 0.716 (inactive).
As to `[N-]=[N+]=Nc1ccccc1[C@H]1OC(c2ccc(OCCCO)cc2)=N[C@@]1(CCS(=O)(=O)c1ccccc1)C(=O)NCc1ccccc1`, the composite z-score in assay [1] was found to be 0.91; in [2], 0.812; in assay [3], 0.988; in [5] it was 1.18; in assay [6], 1.32; in [7], 0.258. For the same compound, the composite z-score in [8] was 1.14; in [9] it was 0.584; in assay [10], 1.05. Moreover, in assay [4], the z-score was -0.431 (inactive).
As for `CCOC(=O)[C@H]1C/C=C/C[C@H](C(=O)OCC)C(=O)O[C@H]2[C@@H](OC)O[C@H](CO)[C@@H](OC(=O)c3ccc(Br)cc3)[C@@H]2OC1=O`, the composite z-score is -0.009 in assay [1]; -0.444 in assay [2]; 0.44 in assay [3]; 0.88 in [5]; -0.51 in assay [6]; 0.0445 in [7]. Further, the composite z-score in assay [8] turned out to be 0.366; in [9] it was 0.34; in assay [10], 0.802. Moreover, the z-score in assay [4] is -1.25 (inactive).
As to `CCCCC(=C=CC[C@@H](O)c1ccc(CO)o1)CCO`, the composite z-score in assay [1] was 0.175; in assay [2], -0.119; in [3], -0.479; in [5], 0.788; in assay [6] it was 0.621; in assay [7], -0.617. For the same compound, the composite z-score in assay [8] was -0.0762; in assay [9], 0.294; in [10], 1.26. The z-score in assay [4] is 0.37 (inactive).
For the compound `COC(=O)[C@]1(CCC(=O)OC(C)(C)C)N=C(c2ccc(OCCCO)cc2)O[C@@H]1c1ccccc1`, the composite z-score was 1.37 in assay [1]; 0.46 in assay [2]; 0.779 in assay [3]; -0.361 in assay [5]; -0.495 in [6]; -0.754 in assay [7]. Moreover, the composite z-score is -0.577 in assay [8], -0.563 in assay [9] and -0.0102 in assay [10]. Besides, the z-score in assay [4] was -0.783 (inactive).
